Results: PubChem BioAssay AID1745850 (National Center for Advancing Translational Sciences (NCATS), 2022)
Screen size: about 2,100 compounds; about 260 (12%) were called active. Roughly 58% stayed inconclusive and do not appear here. Calls follow the shape of the dose curve; as a rule, active = well fitted cell-killing curve with a large enough effect; inconclusive = small, poorly fitted or top-dose-only effect, or effect the other way; inactive = flat fitted curve, though single readings scatter. The list shows a part of the results. A call without a number means that no potency is given here.
Potency is read from the fitted curve at half-maximal effect.

Assay: Viability Counterscreen for Confirmatory qHTS for Inhibitors of ATXN expression; also: nearly all actives have a fitted effect of over 50% in size
Conditions: HEK-293 ATXN2-luc cells viability, CellTiter-Fluor, 24 h
Summary of the method: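 Luminescence read-out (SteadyGlo, 5 min) followed a 30 min Gly-Phe-AFC (25 uM final) viability fluorescence read. ATXN2-luciferase reporter cells were exposed 24 h to a dilution series. Medium-only wells served as the 100% inhibition reference.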
For `Cc1nc(SC2CC(=O)N(c3ccccc3)C2=O)n[nH]1` (stereo unspecified), the Potency was “inactive”. For `CC(C)(C)c1ccc(CC(=O)N2CCC2(C)C(=O)Nc2cnc3ccccc3c2)cc1` (stereo unspecified), the Potency was “inactive”. For `CN(C)CCNc1ncnc2c1sc1nc(N3CCOCC3)c3c(c12)CC(C)(C)SC3`, the Potency was 22.4 µM (active). With `Cc1nonc1C(=O)N/N=C/c1ccc(O)cc1O` the Potency was “inactive”. For `O=C(Nc1c(Cl)cccc1Cl)Oc1cccc2cccnc12`, the Potency was “inactive”. With `COc1nn(-c2ccccc2)c(=O)c(Cl)c1Cl` the Potency was 2.82 µM (active). In the case of `CC(C)C(=O)NC(c1ccccc1)c1cc([N+](=O)[O-])c2cccnc2c1O` (stereo unspecified), the Potency is reported as 22.4 µM (active). With `CC(=O)Oc1ccc(Nc2ccccc2)cc1` the Potency was “inactive”. With `N#C/C(=C\c1ccc([N+](=O)[O-])o1)c1nc2ccccc2[nH]1` the Potency was 7.94 µM (active). In the case of `CCSc1nc2ccccc2n1C(=O)/C=C\c1ccc(OC)c(OC)c1`, the Potency is reported as 7.94 µM (active). With `COc1ccc2c(c1)C(SCC(=O)NCCc1ccc(Cl)cc1)CC(C)(C)O2` (stereo unspecified) the Potency was “inactive”. In the case of `Cc1ccc(Cl)cc1-c1ccc(C=Nc2ccc(N3CCOCC3)cc2)o1`, the Potency is reported as “inactive”. For `N#C/C(=C\C=C\c1ccccc1[N+](=O)[O-])C(=O)NC1CCCCC1`, the Potency was 20 µM (active). With `COc1c(C)cccc1C(=O)Nc1ccc(N2CCN(C(=O)c3ccccc3C)CC2)cc1` the Potency was 25.1 µM (active). With `Cc1ccc(CN(C)C(=O)CN2C(=O)NC(c3ccccc3)(c3ccccc3)C2=O)c(C)c1` the Potency was “inactive”. With `CC(=O)c1cccc(-c2ccnc3c2CC(C(=O)Nc2ccc(F)c(Cl)c2)O3)c1` (stereo unspecified) the Potency was “inactive”. With `C(=N\NC(=Nc1ccccc1)c1ccccn1)/c1ccccn1` the Potency was “inactive”. In the case of `CCc1cc[n+](C2=C([O-])c3ccccc3C(=O)/C2=N\S(=O)(=O)c2cccs2)cc1`, the Potency is reported as 17.8 µM (active). In the case of `COc1cccc(-c2nc(N3CCN(C)CC3)c3ccccc3n2)c1O`, the Potency is reported as “inactive”. For `c1ccc2c(c1)c1c(c3ccccc32)CN2CCCC2C1` (stereo unspecified), the Potency was “inactive”. In the case of `CCC(=O)OCCNc1cc(Sc2nc3ccccc3[nH]2)c2nonc2c1[N+](=O)[O-]`, the Potency is reported as 3.16 µM (active). With `COc1cnc(-c2ccccn2)nc1NC(C)C` the Potency was 10 µM (active). For `Cc1ccc(Nc2c(-c3ccccn3)nc3cccc(C)n23)cc1`, the Potency was 8.91 µM (active). For `CCOC(=O)c1c(SCCN2CCCC2)n(-c2ccccc2)c(=S)n(-c2ccccc2)c1=O`, the Potency was 2.51 µM (active). In the case of `Cc1ccccc1C(=O)/C(C#N)=N/Nc1c(C)n(C)n(-c2ccccc2)c1=O`, the Potency is reported as 10 µM (active). With `O=C(Nc1cccc(Cl)c1)c1ccc2c(c1)SC1=NS(=O)(=O)CCN12` the Potency was “inactive”. In the case of `COc1cc(OC)cc(-c2cc3nc(C)c(CCC(=O)NCc4ccccc4)c(C)n3n2)c1`, the Potency is reported as “inactive”. In the case of `CCCCC(=O)OCC(=O)C1(O)Cc2c(O)c3c(c(O)c2C(OC2CC(NC(=O)C(F)(F)F)C(O)C(C)O2)C1)C(=O)c1c(OC)cccc1C3=O` (stereo unspecified), the Potency is reported as 15.8 µM (active). With `NCCCCCc1nnc(SCc2ccccc2Cl)o1` the Potency was “inactive”. For `Cn1c(SCC(=O)Nc2cc(Cl)cc(Cl)c2)nnc1-c1ccc2nonc2c1`, the Potency was “inactive”. In the case of `COc1ccc(C2CC(c3cccc(Br)c3)=NN2c2ccc(S(N)(=O)=O)cc2)cc1` (stereo unspecified), the Potency is reported as “inactive”. With `O=C(NCC1CC1)c1ccc2c(c1)S(=O)(=O)c1cc(Cl)ccc1C2=O` the Potency was “inactive”. In the case of `CCOC(=O)c1ccc(/C=C2/C=C(c3ccccc3)N(c3ccc(Cl)c(C(=O)O)c3)C2=O)cc1`, the Potency is reported as “inactive”. In the case of `Cc1nn(-c2ccccc2)c(N2CCCC2)c1/C=N/NC(=O)c1cc2ccccc2cc1O`, the Potency is reported as “inactive”. In the case of `C/C(=N\NC(=O)C12CCC(C)(C(=O)O1)C2(C)C)c1ccccc1O` (stereo unspecified), the Potency is reported as “inactive”. In the case of `O=C(Nc1ccc2c(c1)CCC2)C1CCN(c2c3c(nc4ncnn24)CCC3)CC1`, the Potency is reported as “inactive”. In the case of `CC(C)CC(N)c1csc(Nc2ccc(C(=O)N(C)Cc3ccccc3)cn2)n1` (stereo unspecified), the Potency is reported as 14.1 µM (active). For `CC(C)=CCc1ccc(O)c(=O)cc1C(C)C`, the Potency was “inactive”. For `Cc1ccc(S(=O)(=O)NCC(=O)N/N=C/c2ccccc2O)cc1`, the Potency was “inactive”. In the case of `COc1ccccc1-c1ccc2c(c1)C(C)(Cc1cccc(F)c1)C(=O)N2` (stereo unspecified), the Potency is reported as “inactive”. For `Cc1ccc2c(CC(=O)NNC(=O)c3ccccc3O)coc2c1`, the Potency was “inactive”. In the case of `CCc1ccc(N(CC)C(=O)c2ccc3c(Cl)c4c(nc3c2)CCC4)cc1`, the Potency is reported as “inactive”. With `Cc1cc(C)n(-c2ccc(C(=O)N3CCN(S(=O)(=O)c4cccc(Br)c4)CC3)cc2)n1` the Potency was “inactive”. For `C=CCOc1ccc(CNc2ccc3[nH]c(=O)[nH]c3c2)cc1OC`, the Potency was “inactive”. With `O=C(CNS(=O)(=O)c1ccc([N+](=O)[O-])cc1)N/N=C/c1ccc(O)cc1O` the Potency was “inactive”. With `CC(C)(C)c1ccc(C(=O)N2CCCCCC2=O)cc1` the Potency was “inactive”. In the case of `Cc1cccn2c(Nc3ccccc3)c(-c3ccccn3)nc12`, the Potency is reported as “inactive”. With `CC(Sc1nnc2c(n1)[nH]c1ccccc12)C(=O)N(C)C1CCCCC1` (stereo unspecified) the Potency was 20 µM (active). In the case of `Cc1ccc(S(=O)(=O)c2nc(S(C)(=O)=O)sc2N2CCCCC2C)cc1` (stereo unspecified), the Potency is reported as “inactive”. With `CCn1c2ccccc2c2cc(NC(=O)COC(=O)Cc3cn4ccsc4n3)ccc21` the Potency was “inactive”. With `Cc1cc(NCc2ccccn2)n2nc(C)c(-c3ccc(Cl)cc3)c2n1` the Potency was 14.1 µM (active). For `Cc1noc2ncnc(N3CCN(c4cccc(Cl)c4)CC3)c12`, the Potency was “inactive”. For `CC(C)=C1SC(N2CCN(c3ccc(C)c(Cl)c3)CC2)=NC1=O`, the Potency was “inactive”. In the case of `O=C(Nc1ccc(Cl)c(Cl)c1)c1cccc(S(=O)(=O)NCc2cccnc2)c1`, the Potency is reported as 3.16 µM (active). For `COc1ccccc1N1CCN(Cc2ccc(O)c3ncccc23)CC1`, the Potency was 2.82 µM (active). For `COc1cc(/C=N/Nc2ccc(Cl)c(C(=O)O)c2)ccc1OC(=O)c1ccco1`, the Potency was “inactive”. For `COc1cc(/C=C(/C#N)C(=O)NCCc2c[nH]c3ccccc23)ccc1OCc1ccccc1F`, the Potency was 25.1 µM (active). With `CCCCn1c(/C=N/Nc2nc3ccccc3[nH]2)nc2ccccc21` the Potency was “inactive”. In the case of `Nc1cc2c3c(cccc3c1)C(=O)N(CCN1CCCC1)C2=O`, the Potency is reported as 22.4 µM (active). For `CC1CCN(Cc2c(C(=O)N/N=C/c3cc(Br)ccc3O)nnn2-c2nonc2N)CC1`, the Potency was “inactive”. For `O=C(Nc1ccc(Cl)c(Cl)c1)Nc1nnc(CSc2ccccc2)s1`, the Potency was 2.51 µM (active). In the case of `CCc1cc(C)cc(OCCNC(=O)c2cncc(Br)c2)c1`, the Potency is reported as “inactive”. For `O=C(Nc1cccc2cccnc12)c1csc(COCCO)n1`, the Potency was “inactive”. In the case of `CC(C)(C)c1ccc(Oc2ccc(N)cc2)cc1`, the Potency is reported as “inactive”. In the case of `CNc1nc2c(N)ncnc2n1[C@H]1O[C@@H](CO)[C@H](O)[C@@H]1O`, the Potency is reported as “inactive”. For `COc1ccc(-c2n(CC(=O)OC3CC(C)CCC3C(C)C)c3ccccc3[n+]2C)cc1` (stereo unspecified), the Potency was 10 µM (active). With `Clc1ccc(CSc2ccc(-c3ccccn3)nn2)cc1` the Potency was “inactive”. For `COc1ccc(N(CC(=O)N2CCN(c3ccc(Cl)cc3)CC2)S(=O)(=O)c2c(C)n[nH]c2C)cc1`, the Potency was “inactive”. For `CN1C/C(=C/c2cccnc2)C(=O)/C(=C/c2cccnc2)C1`, the Potency was “inactive”. With `Cc1cc(C)nc(/N=C(\N)Nc2ccc(C(C)C)cc2)n1` the Potency was “inactive”. With `COCC(C)n1c(C)cc(C(=O)COC(=O)c2cccn2C)c1C` (stereo unspecified) the Potency was “inactive”. With `N=c1n(CCN2CCCCC2)c2ccccc2n1CC(O)c1ccc(Cl)c(Cl)c1` (stereo unspecified) the Potency was 25.1 µM (active). In the case of `N#Cc1ccccc1NC(=O)C1SC(=Nc2ccccc2)C(C(=O)Nc2ccc(Cl)cc2)=C1N` (stereo unspecified), the Potency is reported as “inactive”. In the case of `CC(/C=C/c1ccc2c(c1)OCO2)=N\NC(=O)c1cccc([N+](=O)[O-])c1`, the Potency is reported as “inactive”. With `[O-][n+]1c2ccccc2cc2ccccc21` the Potency was “inactive”. In the case of `O=C(Nc1cnn(C23CC4CC(CC(C4)C2)C3)c1)c1cnn2c(C(F)(F)F)cc(-c3ccco3)nc12`, the Potency is reported as 35.5 µM (active). With `CCn1c(C)cc(C(=O)CN2C(=O)c3ccccc3S2(=O)=O)c1C` the Potency was “inactive”. With `C=CCn1cnc2c(c1=O)c1nc3ccccc3nc1n2/N=C/c1cc(OC)c(OC)c(OC)c1` the Potency was 20 µM (active). For `O=c1cc(N2CCN(c3ccccc3)CC2)[nH]c(=O)n1C1CCCCC1`, the Potency was “inactive”. In the case of `CCN(CC)CCC(=O)Nc1cccc2c1C(=O)c1ccccc1C2=O`, the Potency is reported as 3.16 µM (active). With `O=C(C1CC(=O)N(c2ccc3c(c2)OCCO3)C1)N1CCN(c2ccccc2)CC1` (stereo unspecified) the Potency was “inactive”. In the case of `CN(C)CCCN(C(=O)c1ccc(S(=O)(=O)N(C)Cc2ccccc2)cc1)c1nc2cc3c(cc2s1)OCO3`, the Potency is reported as 25.1 µM (active). With `Cc1cccc(/C=C/C(=O)c2ccc([N+](=O)[O-])o2)c1` the Potency was 3.55 µM (active). In the case of `CC1(C)Cc2c(c(N3CCOCC3)nc3sc4c(NN)ncnc4c23)CS1`, the Potency is reported as 25.1 µM (active). For `O=C(NCc1ccccc1Cl)C1CCCN(C(=O)Nc2ccc(F)cc2)C1` (stereo unspecified), the Potency was “inactive”. In the case of `O=C(C1CCC(CNS(=O)(=O)c2cccc3nsnc23)CC1)N1CC=C(c2ccccc2)CC1` (stereo unspecified), the Potency is reported as “inactive”. For `COc1ccc(Cl)cc1S(=O)(=O)N1CCN(C(=O)c2n[nH]c(=O)c3ccccc23)CC1`, the Potency was “inactive”. For `CC(C)(C)N(Cc1ccc2c(c1)OCO2)C(=O)/C=C\S(=O)c1ccccc1` (stereo unspecified), the Potency was 17.8 µM (active). In the case of `COc1ccc2c(Cl)c(C(=O)NN)sc2c1`, the Potency is reported as “inactive”. For `COc1cc(-c2nnc(SCC(=O)N(Cc3ccccc3)C(C)(C)C)o2)cc(OC)c1OC`, the Potency was “inactive”. In the case of `CCN(CC)c1ccc(C(=O)N/N=C/c2ccccc2OC(F)F)cc1`, the Potency is reported as “inactive”. For `CCCCC/C=C/C1=CC(=O)C[C@H](c2ccc(OC)c(OC)c2)C1`, the Potency was “inactive”. In the case of `O=[N+]([O-])c1ccc(C[n+]2cccc3ccc4cccnc4c32)cc1`, the Potency is reported as “inactive”. With `Cc1ccc(S(=O)(=O)Nc2cc(Cl)c(O)c3ncccc23)cc1` the Potency was 10 µM (active). With `Cc1cc(Oc2ccc(Cl)cc2)nc(-c2ccccn2)n1` the Potency was “inactive”. For `O=c1c2ccccc2sc2c(CO)ccc(NCCN3CCCCC3)c12`, the Potency was 22.4 µM (active).
